The term inhibition denotes the drop in the measured response relative to a control, in per cent.

Consider 20 compounds from PubChem BioAssay.

Assay [1] is described as follows: antimalarial activity against Dd2 strain (AID 2302;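 active = growth inhibition above 50% at the single 2 µM test dose, taken to imply half-maximal potency below 2 µM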;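 note: 0% = DMSO untreated growth and 100% = chloroquine plus artemisinin killed control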). The note with it: P. falciparum Dd2 in RBCs, LDH growth readout, 72 h; at 2 µM; active compounds read high.
The nature of assay [2]: human hepatoma cell viability loss – ATP luminescence, cytotoxicity control for P. falciparum antimalarial project, primary screen (AID 2303;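 active = inhibition above 50%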;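 note: 0% = DMSO wells and 100% = digitonin-killed cells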). Conditions: HepG2 viability, 24-48 h, at 10 µM, active compounds read high.
Assay [3] deals with L-lactate dehydrogenase (Plasmodium falciparum (isolate CDC / Honduras)) (UniProt Q27743). The assay is described as follows: PfLDH activity inhibition – cell lysate, 3D7 strain, counter-screen for P. falciparum growth inhibition project (AID 2304).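 Note: 0% = vehicle and 100% = reference inhibitor.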 Conditions: P. falciparum 3D7 crude extract, LDH APAD/NBT absorbance; at 2 µM; active compounds read high. (Counterscreens check selectivity or assay interference.)
L-lactate dehydrogenase (Plasmodium falciparum (isolate CDC / Honduras)), sequence (Q27743 whole entry, looked up): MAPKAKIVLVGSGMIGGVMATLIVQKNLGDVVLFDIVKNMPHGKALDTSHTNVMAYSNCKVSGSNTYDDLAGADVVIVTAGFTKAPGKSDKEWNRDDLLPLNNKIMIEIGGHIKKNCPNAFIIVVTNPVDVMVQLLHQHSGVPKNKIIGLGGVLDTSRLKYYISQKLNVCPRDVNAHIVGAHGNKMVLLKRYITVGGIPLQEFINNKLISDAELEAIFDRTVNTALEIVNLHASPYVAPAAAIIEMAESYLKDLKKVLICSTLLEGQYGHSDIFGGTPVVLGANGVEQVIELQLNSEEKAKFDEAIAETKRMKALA

A short description of assay [4]: inhibition of 3D7 malaria parasite growth – strain 3D7 (AID 2306).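 Note: 0% = DMSO wells and 100% = chloroquine plus artemisinin control wells.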 Conditions: P. falciparum 3D7 erythrocytic growth, LDH absorbance, 72 h; at 2 µM; active compounds read high.
Assay [5] deals with Calcium-dependent protein kinase 1 (Plasmodium falciparum (isolate 3D7)) (UniProt P62344). Description: PfCDPK1 kinase inhibitors, biochemical, TCAMS library (AID 1159585; cut-off not given, nearly all actives have IC50 up to about 0.98 µM;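 note: inhibitors leave more ATP so luminescence rises with inhibition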). Conditions: recombinant PfCDPK1, Kinase-Glo ATP depletion luminescence.
Calcium-dependent protein kinase 1 (Plasmodium falciparum (isolate 3D7)), sequence (P62344 whole entry, looked up): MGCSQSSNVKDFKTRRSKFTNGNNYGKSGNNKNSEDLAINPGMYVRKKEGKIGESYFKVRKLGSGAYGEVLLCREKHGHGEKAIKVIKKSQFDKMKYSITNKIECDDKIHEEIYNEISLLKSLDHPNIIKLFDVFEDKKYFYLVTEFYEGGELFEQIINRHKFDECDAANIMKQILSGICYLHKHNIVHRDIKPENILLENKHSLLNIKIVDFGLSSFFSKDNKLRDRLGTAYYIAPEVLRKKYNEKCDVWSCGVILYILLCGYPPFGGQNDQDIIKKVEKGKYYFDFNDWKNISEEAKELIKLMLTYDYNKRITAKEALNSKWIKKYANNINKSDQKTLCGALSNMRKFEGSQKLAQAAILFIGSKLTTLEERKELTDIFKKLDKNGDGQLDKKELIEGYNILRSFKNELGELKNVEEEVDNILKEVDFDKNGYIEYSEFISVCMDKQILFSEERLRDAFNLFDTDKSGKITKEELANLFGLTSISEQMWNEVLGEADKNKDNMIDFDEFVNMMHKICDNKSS
The target of assay [6] is Plasmodium falciparum protein kinase 6 (PK6, PF3D7_1337100) (UniProt Q8IDW1). Description: PfPK6 kinase inhibitors, biochemical, TCAMS library (AID 1159586). The note with it: recombinant PfPK6, Kinase-Glo ATP depletion luminescence.
Plasmodium falciparum protein kinase 6 (PK6, PF3D7_1337100), sequence (Q8IDW1 1-305): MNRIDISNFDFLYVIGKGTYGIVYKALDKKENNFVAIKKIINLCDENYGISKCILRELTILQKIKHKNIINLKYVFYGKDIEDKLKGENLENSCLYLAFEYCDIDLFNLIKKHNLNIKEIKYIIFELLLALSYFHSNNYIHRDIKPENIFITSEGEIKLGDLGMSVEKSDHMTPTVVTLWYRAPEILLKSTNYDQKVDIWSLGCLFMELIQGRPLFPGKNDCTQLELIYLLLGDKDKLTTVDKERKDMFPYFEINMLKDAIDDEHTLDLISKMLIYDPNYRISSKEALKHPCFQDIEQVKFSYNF
The target in assay [7] is Protein kinase 7 (PK7), Plasmodium falciparum 3D7 (PF3D7_0213400) (UniProt Q7YTF7). Description: inhibition of Plasmodium PK7 catalytic activity – biochemical, TCAMS antimalarial set, Kinase-Glo luminescence (AID 1159587). The note with it: recombinant PfPK7, Kinase-Glo ATP depletion luminescence. For orientation: Kinase-Glo reads ATP consumption through a luciferase reaction.
Protein kinase 7 (PK7), Plasmodium falciparum 3D7 (PF3D7_0213400), sequence (Q7YTF7 1-343): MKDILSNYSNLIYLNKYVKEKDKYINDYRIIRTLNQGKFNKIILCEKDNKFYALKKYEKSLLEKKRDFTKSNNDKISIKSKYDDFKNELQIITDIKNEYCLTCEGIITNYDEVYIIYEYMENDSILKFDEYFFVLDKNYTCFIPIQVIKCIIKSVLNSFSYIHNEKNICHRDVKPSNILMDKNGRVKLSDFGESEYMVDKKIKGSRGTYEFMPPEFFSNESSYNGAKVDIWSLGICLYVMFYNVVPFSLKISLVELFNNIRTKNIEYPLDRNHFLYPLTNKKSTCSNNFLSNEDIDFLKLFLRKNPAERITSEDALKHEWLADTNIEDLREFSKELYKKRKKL

Assay [8] concerns the target Calcium-dependent protein kinase 4 (Plasmodium falciparum (isolate 3D7)) (UniProt Q8IBS5). The assay is described as follows: PfCDPK4 kinase inhibitors, biochemical, TCAMS library (AID 1159588; cut-off not given, nearly all actives have IC50 up to about 0.91 µM). Conditions: recombinant PfCDPK4, Kinase-Glo ATP depletion luminescence.

A number with no mark means an inactive call. For some of these results: Measured potencies and affinities stand elsewhere. The source made the active and inactive calls. Unless noted, the rule behind the calls is not given here.

Calcium-dependent protein kinase 4 (Plasmodium falciparum (isolate 3D7)), sequence (Q8IBS5 whole entry, looked up): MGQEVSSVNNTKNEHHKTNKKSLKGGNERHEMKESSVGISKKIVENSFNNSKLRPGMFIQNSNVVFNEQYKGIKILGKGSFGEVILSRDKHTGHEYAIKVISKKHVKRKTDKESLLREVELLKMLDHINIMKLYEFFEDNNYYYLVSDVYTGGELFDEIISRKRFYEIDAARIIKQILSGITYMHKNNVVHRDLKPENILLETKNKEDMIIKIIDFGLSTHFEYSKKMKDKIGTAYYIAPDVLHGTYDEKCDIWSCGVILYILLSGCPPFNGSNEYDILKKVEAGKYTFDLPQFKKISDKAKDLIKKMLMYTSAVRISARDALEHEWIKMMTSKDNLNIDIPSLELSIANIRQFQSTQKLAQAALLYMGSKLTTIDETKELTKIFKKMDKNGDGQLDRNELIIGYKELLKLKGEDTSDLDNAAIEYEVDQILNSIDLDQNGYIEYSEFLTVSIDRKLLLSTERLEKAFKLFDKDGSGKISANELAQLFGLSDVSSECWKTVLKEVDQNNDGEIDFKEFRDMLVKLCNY

On to `COc1ccc(CCCc2nc(N)nc(N)c2-c2ccc(Cl)cc2)cc1`, for which the growth inhibition in assay [1] was 0%; in assay [4], 94% (active). The inhibition in assay [2] was 65% (active); in assay [3], 2%. Also, the result in assay [5], in assay [6], in assay [7] and in assay [8] was inactive.
Regarding `Cc1noc(-c2ccc(O)cc2O)c1-c1ccc2c(c1)OCCCO2`, the growth inhibition in assay [1] was 99% (active); in assay [4] it was 100% (active). In addition, the inhibition in assay [2] is 8%; in assay [3], -4%. For the same compound, the result in assay [5], in assay [6], in assay [7] and in assay [8] was inactive.
With `COc1ccc(N2CCN(CCCCNC(=O)c3ccc(NC(=O)c4ccc(C(F)(F)F)cc4)cc3)CC2)c(OC)c1`, the results for the growth inhibition in assay [1] and in assay [4] were 8% and 100% (active), respectively. The inhibition in assay [2] is 4%; in assay [3], 6%. The result in assay [5], in assay [6], in assay [7] and in assay [8] was inactive.
As to `O=C(Nc1cccc(CN2CCCN(Cc3cccc(Cl)c3)CC2)c1)c1ccc(-c2ccccc2)cc1`, the growth inhibition is 14% in assay [1] and 86% (active) in assay [4]. The inhibition in assay [2] is 44%; in assay [3], 1%. Further, the result in assay [5], in assay [6], in assay [7] and in assay [8] was inactive.
Regarding `CCc1c(C)nc(-n2nc(C)cc2NC(=O)c2ccc(OC)cc2OC)[nH]c1=O`, the figures for the growth inhibition in assay [1] and in assay [4] were 57% (active) and 96% (active), respectively. Moreover, the inhibition in assay [2] was 42%; in assay [3], 1%. The outcome in assay [5], in assay [6], in assay [7] and in assay [8] was inactive.
For `CC1(C)N=C(N)N=C(N)N1OCCCOc1cccc(C(=O)O)c1`, the growth inhibition is 96% (active) in assay [1] and 94% (active) in assay [4]. The inhibition in assay [2] was 73% (active); in assay [3], -6%. The outcome in assay [5], in assay [6], in assay [7] and in assay [8] was inactive.
On to `COc1cc(Cc2cnc(N)nc2N)cc(OCCNC(=O)OCc2ccccc2)c1OC`, for which the growth inhibition in assay [1] is -3%; in assay [4], 93% (active). Also, the inhibition is 6% in assay [2] and 4% in assay [3]. Besides, the outcome in assay [5], in assay [6], in assay [7] and in assay [8] was inactive.
As to `O=C(Nc1ccc(CCNCc2ccccc2)cc1)Nc1ccc(OC(F)(F)F)cc1`, the growth inhibition in assay [1] was 22%; in assay [4], 102% (active). In addition, the inhibition in assay [2] and in assay [3] was -2% throughout. The result in assay [5], in assay [6], in assay [7] and in assay [8] was inactive.
Turning to `Oc1ccc(-c2cc(COc3ccccc3C(F)(F)F)c(C3=CCNCC3)cc2COc2ccccc2C(F)(F)F)cc1`, the values for the growth inhibition in assay [1] and in assay [4] were 62% (active) and 100% (active), respectively. In addition, the inhibition was 18% in assay [2] and 3% in assay [3]. Further, the result in assay [5], in assay [6], in assay [7] and in assay [8] was inactive.
Regarding `COc1ccc(NCCCNc2ccnc3ccccc23)cc1`, the growth inhibition is 17% in assay [1] and 88% (active) in assay [4]. The inhibition was 34% in assay [2] and 2% in assay [3]. Further, the outcome in assay [5], in assay [6], in assay [7] and in assay [8] was inactive.
On to `C(=N\Nc1nccc2sc(-c3cccnc3)cc12)/c1cccnc1`, for which the growth inhibition in assay [1] was 54% (active); in assay [4], 98% (active). The inhibition in assay [2] and in assay [3] was 5% throughout. For the same compound, the result in assay [5], in assay [6], in assay [7] and in assay [8] was inactive.
Take `Cc1cccc2[nH]c(-c3ccc(-c4ccc(CNCc5cccc(N)c5)cc4)s3)nc12`: the growth inhibition in assay [1] is 78% (active); in assay [4] it was 102% (active). Also, the inhibition was 10% in assay [2] and -2% in assay [3]. Besides, the result in assay [5], in assay [6], in assay [7] and in assay [8] was inactive.
For the compound `O=C(/C=C/c1ccc(Cl)cc1)NCCCCCN1CCN(C(=O)Nc2ccc(Cl)c(C(F)(F)F)c2)CC1`, the values for the growth inhibition in assay [1] and in assay [4] were 5% and 94% (active), respectively. For the same compound, the inhibition in assay [2] was 18%; in assay [3] it was 8%. The outcome in assay [5], in assay [6], in assay [7] and in assay [8] was inactive.
With `COc1cc2c(cc1C(F)(F)F)N(C(=O)Nc1cc(Br)cc(-c3cccnc3)c1)CC2`, the results for the growth inhibition in assay [1] and in assay [4] were 34% and 96% (active), respectively. Also, the values for the inhibition in assay [2] and in assay [3] were 8% and -1%, respectively. Also, the outcome in assay [5], in assay [6], in assay [7] and in assay [8] was inactive.
In the case of `CCCCCCCCNCC(O)c1cc(-c2ccc(Cl)cc2)nc2cc(C)ccc12` (stereo not given), the growth inhibition in assay [1] and in assay [4] was 99% (active) each time. In addition, the values for the inhibition in assay [2] and in assay [3] were 0% and -2%, respectively. Moreover, the result in assay [5], in assay [6], in assay [7] and in assay [8] was inactive.
For `CC(C)C[C@H](Nc1ccnc(NCC2CCCCC2)n1)C(=O)NCCOc1ccccc1`, the values for the growth inhibition in assay [1] and in assay [4] were 73% (active) and 89% (active), respectively. Also, the inhibition is 37% in assay [2] and 3% in assay [3]. Also, the result in assay [5], in assay [6], in assay [7] and in assay [8] was inactive.
Consider `COc1ccc2cc(C(C)NC3CCN(c4cccc(NC(=O)c5ccncc5)c4)CC3)ccc2c1` (stereo not given), for which the values for the growth inhibition in assay [1] and in assay [4] were 6% and 91% (active), respectively. For the same compound, the inhibition in assay [2] was 13%; in assay [3], -1%. The result in assay [5], in assay [6], in assay [7] and in assay [8] was inactive.
For `COc1ccc2nccc([C@@H](O)CN3CCC(NC(=O)/C=C/c4ccc5[nH]c(=O)ccc5c4)CC3)c2c1`, the growth inhibition is 83% (active) in assay [1] and 96% (active) in assay [4]. The inhibition in assay [2] was 2%; in assay [3], 5%. Moreover, the outcome in assay [5], in assay [6], in assay [7] and in assay [8] was inactive.
Consider `CC(C)(CNCc1ccc(C(F)(F)F)cc1)c1nc(-c2ccc(Cl)c(O)c2)c(-c2ccncc2)[nH]1`, for which the growth inhibition is 98% (active) in assay [1] and 101% (active) in assay [4]. In addition, the inhibition is 42% in assay [2] and -1% in assay [3]. In addition, the result in assay [5], in assay [6], in assay [7] and in assay [8] was inactive.
As for `Cc1nc(Nc2ccc(C)c(Cl)c2)c2c(C)noc2n1`, the results for the growth inhibition in assay [1] and in assay [4] were 72% (active) and 94% (active), respectively. The inhibition in assay [2] and in assay [3] was 0% throughout. The outcome in assay [5], in assay [6], in assay [7] and in assay [8] was inactive.
